Source: PubChem (several laboratories)
Platelet DG rel: inhibitors of platelet dense granule secretion, primary screen, cell-based, MLPCN, human platelets; AID 1663, 2009; human platelet-rich plasma, SFLLRN dense granule ATP release, luminescence; inhibition, %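 (compounds screened at 7.5 µM in platelet-rich plasma)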; 300,000 tested, 0.22% active;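 active = mean replicate score, as percent of positive control, at or above 50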
Yeast superoxide: reduction of superoxide in aged yeast, primary screen, HTS | S. cerevisiae aged cells, superoxide DHE fluorescence; stronger effect = lower value | superoxide response (% of plate mean), % at 10 µM | 330,000 tested, 0.18% active | AID 2690, 2010;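 active = superoxide response under a set limit, about three screen SD below normal, cut at about 65% in these data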;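 also: yeast aged for seven days with compound at 30 °C before DHE staining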
SKN-1 block: suppressors of acrylamide-induced Pgst-4::GFP reporter in worms, primary screen, SKN-1 inhibitor project, whole organism, uHTS, GFP/RFP fluorescence ratio, strain VP596; inhibition, % at 21.8 µM; 360,000 tested, 0.49% active; C. elegans VP596 Pgst-4::GFP/RFP ratio, 24 h; AID 624304, 2012;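 active = interference check ratio from 0.5 to 1.5 plus GFP to RFP signal ratio inhibition reaching or exceeding a fixed threshold, cut at about 30% in these data, passing the limit was not always enough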
VLA-4 inh: inhibition in human VLA-4 binding assay, primary screen, VLA-4 allosteric modulator project, MLPCN library, flow cytometry, VLA-4 expressing cells. Integrin alpha-4 (Homo sapiens), P13612. ligand binding flow cytometry. inhibition, % (about 7 µM as worked out from the volumes in the protocol). 330,000 tested, 0.2% active. AID 2557, 2010; in the data active = inhibition above about 50%
Target sequence (P13612 whole entry, looked up): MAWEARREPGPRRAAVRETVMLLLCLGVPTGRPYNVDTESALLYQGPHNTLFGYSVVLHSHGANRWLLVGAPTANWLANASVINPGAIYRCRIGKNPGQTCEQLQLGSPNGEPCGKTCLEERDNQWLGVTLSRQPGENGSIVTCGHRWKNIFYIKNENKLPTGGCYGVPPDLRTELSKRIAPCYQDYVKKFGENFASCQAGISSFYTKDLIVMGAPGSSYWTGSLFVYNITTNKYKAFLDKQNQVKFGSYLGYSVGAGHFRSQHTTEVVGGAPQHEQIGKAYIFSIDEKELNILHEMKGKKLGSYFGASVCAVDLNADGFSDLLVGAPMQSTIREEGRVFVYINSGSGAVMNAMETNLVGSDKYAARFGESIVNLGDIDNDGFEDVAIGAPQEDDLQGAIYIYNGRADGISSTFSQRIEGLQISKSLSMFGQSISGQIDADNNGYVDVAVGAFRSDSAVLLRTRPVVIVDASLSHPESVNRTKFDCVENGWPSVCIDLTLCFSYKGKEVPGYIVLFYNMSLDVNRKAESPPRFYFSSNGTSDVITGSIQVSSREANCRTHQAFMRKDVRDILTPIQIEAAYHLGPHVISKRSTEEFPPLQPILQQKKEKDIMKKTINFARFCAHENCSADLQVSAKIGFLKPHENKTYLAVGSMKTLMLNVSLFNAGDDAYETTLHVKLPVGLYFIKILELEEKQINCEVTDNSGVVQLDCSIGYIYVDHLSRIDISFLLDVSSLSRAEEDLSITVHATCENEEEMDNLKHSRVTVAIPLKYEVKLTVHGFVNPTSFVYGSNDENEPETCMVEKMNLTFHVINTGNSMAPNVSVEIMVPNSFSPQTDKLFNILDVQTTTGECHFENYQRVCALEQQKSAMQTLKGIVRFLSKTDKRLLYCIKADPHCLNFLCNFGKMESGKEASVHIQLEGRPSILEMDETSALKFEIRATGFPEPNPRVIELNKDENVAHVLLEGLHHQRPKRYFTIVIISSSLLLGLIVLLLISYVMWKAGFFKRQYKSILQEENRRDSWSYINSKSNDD
ABCB6 inh 2: ABCB6 transporter inhibitors, primary screen, K562-ABCB6 cells, flow cytometry, MLPCN library; K562-ABCB6 porphyrin accumulation, 1 h; stronger effect = lower value; fluorescence ratio to DMSO, % at 10 µM; 360,000 tested, 0.19% active; ATP-binding cassette sub-family B member 6 (Homo sapiens), Q9NP58; AID 602162, 2011;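 active = fluorescence ratio to DMSO below 75%, the collection mean minus 3 SD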;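 also: signal is porphyrin accumulated inside mitochondria; lower ratio means ABCB6 inhibition with less porphyrin fluorescence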
Of the large screens only hits and unclear results are named; the others gave an inactive call. The list is not random: actives were taken first. Their share in the collection is about 1.2%.

CC/C(C)=N\N=C\c1c(O)n(CC)c2cc(C3=NNC(=O)CC3)ccc12	Platelet DG rel 75
FC(F)(F)c1ccccc1Cc1c(-c2ccco2)nc2ccc(Br)cn12	none (no result: Platelet DG rel, Yeast superoxide, VLA-4 inh)
Cc1ccc(NC(=O)c2noc3c2CCc2ccccc2-3)cc1	none
COc1cc2c(cc1OC)-c1cc(Nc3ccccc3C)nc(=O)n1CC2	Platelet DG rel 93
COc1ccc(-c2nnc(N)s2)cc1	none (no result: Platelet DG rel)
O=C1c2ccccc2C(=O)c2c(Nc3ccc(CCO)cc3)ccc(O)c21	none
CC(C)c1cc(Cn2c3ccccc3c(=O)n2C(C)Cn2cc(CCCC#N)nn2)on1 (stereo unspecified)	none (no result: Platelet DG rel, Yeast superoxide, VLA-4 inh, ABCB6 inh 2)
CC(C)(C)c1ccc(C(=O)Nc2cccc([N+](=O)[O-])c2)cc1	none
Oc1ccccc1/C=N/Nc1nccnc1Cl	none
CC(C)(C)c1ccc(C(=O)N2[C@H](COCc3ccccc3)C=CS2(=O)=O)cc1	none (no result: Platelet DG rel, Yeast superoxide, VLA-4 inh)
CC(=C/c1ccco1)/C=N/N1CCN(c2ccccc2)CC1	SKN-1 block 36
CN1CCCCCC1=Nc1ccc([N+](=O)[O-])cc1	none
CCOC(=O)N1CCN(Cc2cc(=O)oc3cc4c(cc23)CCC4)CC1	Platelet DG rel 78
CCN(CC)C(=O)COc1ccc2c(-c3ccccc3)cc(=O)oc2c1	none
NC(=O)c1ccc(N2CCCCCC2)c([N+](=O)[O-])c1	none
Nc1nnn(-c2ccccc2)c1-c1ccccc1	none
CC(=O)Nc1ccc(C(=O)OCC(=O)NC(=O)NC(C)(C)C)cc1	SKN-1 block 45
COc1ccc(C(=O)Nc2ccccc2C(=O)N/N=C/c2ccco2)cc1	Platelet DG rel 78.5
O=C(Nc1ccc(-n2nncc2-c2ccco2)cc1)c1cc2ccccc2oc1=O	none
COCCN1C(=O)CN(S(C)(=O)=O)CC1(C)C(=O)Nc1c(C)cccc1C (stereo unspecified)	none (no result: Platelet DG rel, Yeast superoxide, VLA-4 inh, ABCB6 inh 2)
Cc1ccc(S(=O)(=O)/N=C(\c2ccc(F)cc2)n2c(C)nc3ccccc32)cc1	Platelet DG rel 51.7
O=C(CN1CCOCC1)Nc1cccc(Br)c1	none
CCO[C@@H]1OC(C(=O)Nc2ccccc2)=C[C@H](c2ccccc2)[C@H]1CCCO	none
O=C(Nc1ccc(F)cc1)C(CCc1ccccc1)N1CCN(c2ccncc2)CC1 (stereo unspecified)	none (no result: Platelet DG rel, Yeast superoxide, VLA-4 inh, ABCB6 inh 2)
CCOc1cc(C(N)=O)cc(Br)c1OC	SKN-1 block 44
COc1ccccc1-n1cnnc1SCC(=O)Nc1ccccc1	none
Nc1nc(SCc2ccc(Br)cc2)[nH]c(=O)c1-c1ccccc1	none
CCc1sc(N(C(=O)Cc2ccccc2)c2ccccc2F)nc1-c1ccc(C)cc1	none
COC(=O)c1c(NC(=O)C2CC(=O)NN2Cc2ccccc2)sc(C)c1C (stereo unspecified)	Platelet DG rel 60
O=C(NCc1nc2ccccc2[nH]1)C1=C[C@@H](C2CCCCC2)C[C@@H](OCc2ccc(CO)cc2)O1	none
Nc1ncnc2c1ncn2[C@@H]1O[C@H](C(=O)NCc2ccc(OC(F)(F)F)cc2)[C@@H](O)[C@H]1O	none (no result: Platelet DG rel, Yeast superoxide, VLA-4 inh)
CCCn1cnc2cc(NCc3cccc(OC)c3O)ccc21	SKN-1 block 35
OC[C@@H]1CN(Cc2ccc(Cl)cc2)C[C@H](n2cnc3c(N4CCCC4)ncnc32)O1	none (no result: Platelet DG rel, Yeast superoxide, VLA-4 inh)
Cc1sc(NC(=O)c2ccco2)c(C(c2cccnc2)N2CCCC2)c1C (stereo unspecified)	SKN-1 block 29.5
COc1ccc(C(NC(=O)/C=C/c2ccco2)c2ccc(OC)cc2)cc1	none
Cc1ccc(C(=O)/C=C/C(=O)c2ccc(C)cc2)cc1	VLA-4 inh 69
COCCN(CCOC)Cc1cc(=O)oc2cc(C)ccc12	none (no result: Platelet DG rel, Yeast superoxide, VLA-4 inh)
Clc1ccc(C#Cc2cccnc2)cc1	SKN-1 block 75
CCc1sc(N(C(=O)Cc2ccccc2)c2cccc(F)c2)nc1-c1ccc(C)cc1	SKN-1 block 44
O=C(COC(=O)c1cccc(S(=O)(=O)N2CCOCC2)c1)Nc1ncc(C(F)(F)F)cc1Cl	SKN-1 block 41.9
NS(=O)(=O)c1ccc(CCNC(=O)CCCOc2ccccc2)cc1	none
COc1ccccc1N1CC(C(=O)OC(C)C(=O)Nc2ccc(F)cc2)CC1=O (stereo unspecified)	none (no result: Platelet DG rel, Yeast superoxide, VLA-4 inh)
COc1cccc(/C=N/Nc2nccnc2Cl)c1O	Platelet DG rel 84 (no result: Yeast superoxide, VLA-4 inh)
COc1ccc(/C=N/Nc2nccnc2Cl)cc1	Platelet DG rel 82
Cc1ccc(C(=O)/C=C/Nc2ccccn2)cc1	Platelet DG rel 64
CC[C@@H](C)[C@@H](CO)NC(=O)[C@H]1O[C@@H](n2cnc3c(N)ncnc32)[C@H](O)[C@@H]1O	none (no result: Platelet DG rel, Yeast superoxide, VLA-4 inh)
O=C(COC(=O)CCc1ccc(S(=O)(=O)N2CCOCC2)cc1)Nc1ncc(C(F)(F)F)cc1Cl	none
CCCCNC(=O)C1C(c2ccccc2)=Nc2ccccc2N1C(=O)c1ccc(C)cc1 (stereo unspecified)	none (no result: Platelet DG rel, Yeast superoxide, VLA-4 inh, ABCB6 inh 2)
CCOc1ccc(-c2cc(C(=O)Nc3cc(OC)c(OC)c(OC)c3)[nH]n2)c(C)c1	none (no result: Platelet DG rel, Yeast superoxide, VLA-4 inh)
Clc1ccc(OCCCCCN2CCOCC2)cc1	SKN-1 block 39.5
Cc1ccc(N/C=C/C(=O)c2cccs2)cc1C	SKN-1 block 39
O=S1(=O)CC(c2ccccc2)=NN=C(c2ccccc2)C1	SKN-1 block 36 (no result: Platelet DG rel, Yeast superoxide, VLA-4 inh)
Clc1ccc(Cn2ncc3c(N4CCN(c5ccccc5)CC4)ncnc32)cc1	none (no result: Platelet DG rel, Yeast superoxide, VLA-4 inh)
COc1ccc(NC(=O)CN2CCCCC2)cc1S(=O)(=O)N1CCCCC1	none (no result: Platelet DG rel)
Cc1ccc(C)c(NC(=O)CN2C(=O)C3CC=CCC3C2=O)c1 (stereo unspecified)	none (no result: Platelet DG rel, Yeast superoxide, VLA-4 inh)
O=C(Nc1cccc(O)c1)c1noc2c1CCc1ccccc1-2	Platelet DG rel 50.8
OC(c1cc(F)cc(Cl)c1)c1ncc(-c2ccccc2C(F)(F)F)[nH]1 (stereo unspecified)	none (no result: Platelet DG rel, Yeast superoxide, VLA-4 inh)
COc1ccc(C(=O)N=c2nc3ccccn3s2)cc1	Platelet DG rel 50.4
CCOC(=O)C1=C(COC(=O)c2ccc(Cl)cc2[N+](=O)[O-])NC(=O)NC1C (stereo unspecified)	SKN-1 block 34.3
